# Bioassay records deposited in PubChem BioAssay by National Center for Advancing Translational Sciences (NCATS).
# Pol iota inh: inhibitors of human DNA polymerase iota; Q9UNA4; Pol iota fluorescent replication assay, 10 min; Potency, µM (series often up to 115 µM), for inactives: top-dose activity, negative = inhibition, actives largely listed as inhibitors; 390,000 tested, 1% active; AID 588590
#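 Pol iota at 10 nM preincubated 15 min with compounds at room temperature; reaction started with fluorescent substrate, 50 nM final. Fluorescence read kinetically at 0 and 10 min; buffer-only wells as negative control.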
# FEN1 inh: human FEN1 inhibition; Potency, µM (highest dose often 114 µM), inactives show top-dose activity change, negative = inhibition, most hits filed as inhibitors; Recombinant FEN1 flap cleavage, fluorescence, 15 min; P39748; 390,000 tested, 0.35% active; also: % is scaled to controls: 0 for no effect and ±100 for the full control effect; nearly all actives have a fitted effect of over 65% in size
#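 Reaction started by adding substrate (50 nM final) to 10 nM enzyme after 15 min room-temperature compound preincubation. Reads at 0 and 15 min, with data normalized and fitted to a four-parameter Hill equation.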
# Pol eta inh-1: DNA polymerase eta (human) inhibition; Q9Y253; recombinant Pol eta, fluorescent DNA replication assay; Potency, µM (doses to about 114 µM), for inactives: at the highest dose activity change, negative = inhibition, actives largely listed as inhibitors; 390,000 tested, 1.2% active; AID 588591; also: % is scaled to controls: 0 for no effect and ±100 for the full control effect
#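 Fluorescent replication assay: 50 nM final substrate added after a 15 min room-temperature compound preincubation with 10 nM enzyme. Signal taken at 0 min and again at 10 min.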
# Pol beta inh: blocks human DNA polymerase beta activity; Pol beta primer extension/strand displacement, fluorescence kinetic; AID 485314; P06746; Potency, µM (series often up to 114 µM), for inactives: top-dose activity change, negative = inhibition, most hits filed as inhibitors; 340,000 tested, 1.3% active; also: % is scaled to controls: 0 for no effect and ±100 for the full control effect
#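 Homogeneous kinetic assay of primer extension and strand displacement by 10 nM Pol beta, preincubated 15 min at room temperature with compound before 50 nM substrate (final) was added. Read at 0 and 10 min; four-parameter Hill fit.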
# Pol kappa inh-1: inhibitors of human DNA polymerase kappa; purified Pol kappa, fluorescent DNA synthesis assay, 10 min; 400,000 tested, 0.53% active; Q9UBT6; AID 588579; Potency, µM (titrated, usually from 107 µM), inactives show at the top dose activity, negative = inhibition, hits mostly inhibitors; also: % is scaled to controls: 0 for no effect and ±100 for the full control effect
#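 Readout: fluorescence, taken kinetically at 0 and 10 min. Conditions: 10 nM Pol kappa, 15 min RT compound preincubation, 50 nM substrate final. Controls: enzyme-free buffer wells.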
# WRN helicase inh: blocks human WRN helicase; Q14191; WRN helicase unwinding, fluorescent forked duplex, kinetic; Potency, µM (doses to about 114 µM), inactives show top-dose activity change, negative = inhibition, usual class: inhibitors; 360,000 tested, 0.46% active; also: % is scaled to controls: 0 for no effect and ±100 for the full control effect; nearly all actives have a fitted effect of over 55% in size
#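 WRN at 20 nM final was preincubated with compound for 15 min at room temperature; reaction started with 100 nM forked duplex oligonucleotide carrying fluorophore and quencher plus 2 mM ATP (final). Unwinding followed kinetically by red fluorescence (ex 525/em 598 nm).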
# Pol kappa inh-2: Pol kappa (human) inhibition, cherry-pick confirmation; shares compounds with Pol eta inh-1; purified Pol-kappa, fluorescent strand-displacement substrate; Potency, µM, usual class: inhibitors; 920 tested, 76% active; AID 720501
# Pol eta inh-2: Pol eta (human) inhibition, cherry-pick confirmation. Pol eta primer extension, TAMRA/BHQ fluorescence, 10 min. AID 720502. shares compounds with Pol eta inh-1. Potency, µM, most hits filed as inhibitors. 2,600 tested, 64% active
# * marks the source's active call; other numbers are inactive results; ? = inconclusive; · = no result given; [ ] = remark or other dose. Rows were chosen to be rich in hits. Some 2.4% of all compounds tested hit in one or more screens of this group. Calls follow the shape of the dose curve; as a rule, active = well fitted curve in the direction sought with a large enough effect; inconclusive = small, poorly fitted or top-dose-only effect, or another doubt; inactive = no such curve, though single readings can be large; an effect the other way counts as inactive or inconclusive. Potency is read from the fitted curve at half-maximal effect.
SMILES,Pol iota inh,FEN1 inh,Pol eta inh-1,Pol beta inh,Pol kappa inh-1,WRN helicase inh,Pol eta inh-2,others
CSc1nc(Sc2ccccc2)c2ccccc2n1,-7%,-14%,-3%,0%,-9%,-7%,·,
O=C(O)C(S)C(S)C(=O)O (centres undefined),?,-26%,?,·,?,-29%,·,
CN(C)CCP(=O)(c1ccccc1)c1ccccc1,-1%,14%,-15%,20%,0%,-7%,·,
CCOC(=O)c1ccccc1NC(=O)c1ccc2c(SCC(=O)O)c3c(nc2c1)CCCC3,-11%,-6%,50µM*,2%,-13%,-16%[11.6 µM],76*,
O=C(COC(=O)c1ccc(Br)o1)Nc1ncc(Cl)cc1Cl,?,-8%,?,?,-42%,-27%,·,
Cc1ccn2cc(-c3ccc(O)c(O)c3)nc2c1,14µM*,-17%,22µM*,10µM*,20µM*,45µM*,?,
CCC(=O)N1c2ccccc2CC1C(=O)NCCc1ccccc1Cl (centres undefined),7%,17%,-8%,-2%,-11%[60.1 µM],·,·,
O=C(O)C1C2C=CC3(O2)C1C(=O)N1c2ccccc2C2OCCC2C13 (centres undefined),?,-2%,35µM*,40µM*,-33%,-23%[57.1 µM],?,
O=C(O)c1ccc2c(=O)n3cc(C(=O)c4ccccc4O)cc(Cl)c3nc2c1,?,35µM*,8.9µM*,?,-51%,-35%,12*,
CCc1cccc(CC)c1NC(=O)Cn1nnc2sc(-c3ccccc3)cc2c1=O,24%,-12%,·,16%,-7%,·,·,
COCCn1c(=O)c(-c2cc(F)cc(F)c2)nc2cnc(OC)nc21,·,·,·,·,0%[60.1 µM],·,·,
COc1ccc(C(=O)N2CCC3(CCCN(Cc4cc(C(F)(F)F)cc(C(F)(F)F)c4)C3)CC2)cc1,·,·,·,·,-16%[60.1 µM],·,·,
O=C(O)c1ccc(/C=N/NC(=O)c2cc3ccccc3cc2O)cc1,16µM*,?,22µM*,·,50µM*,?,?,
Cc1ccc(S(=O)(=O)N2[C@@H](c3ccc(C(C)(C)C)cc3)C(C(=O)O)=CC[C@H]2c2ccc(C(C)C)cc2)cc1,?,?,40µM*,·,?,56µM*,54*,Pol kappa inh-2=75*
O=C(Nc1cc([N+](=O)[O-])ccc1O)c1ccc2c(c1)C(=O)N(Cc1ccco1)C2=O,40µM*,?,32µM*,26%,50µM*,?,?,
O=C(N/N=C/C=C\c1ccco1)c1ccccn1,?,?,?,?,50µM*,35µM*,?,
COC(=O)C(C)N1C(=O)S/C(=C\c2ccc(-c3ccc(C(=O)O)cc3C)o2)C1=O (centres undefined),?,?,10µM*,40µM*,32µM*,?,43*,
CCCc1cc(=O)oc2c(CN3CCCC3)c(O)ccc12,14%,-1%,-5%,20%,-1%,7%,·,
Cc1ccc(NC(=O)CCNS(=O)(=O)c2ccc3c(c2)oc(=O)n3C)cc1,20µM*,6%,50µM*,-3%,89µM*,?,?,
